# Results published in PubChem BioAssay (NCATS).
# “And” between values parts separate entries of the source, which are not always exact repeats. Equal entries are not always repeated. Inconclusive results are not listed. Where a call stands in place of a potency, no number is given. Some compounds were tested as several samples or in several runs, with calls that do not always agree. The source made the active and inactive calls. Calls come from the whole dose curve; as a rule, active = well fitted curve in the direction sought with a large enough effect; inconclusive = small, poorly fitted or top-dose-only effect, or another doubt; inactive = no such curve, though single readings can be large; an effect the other way counts as inactive or inconclusive.
# Columns and labels:
# [1] = target: Glutathione peroxidase 1 (Homo sapiens) (UniProt P07203); assay: Primary qHTS Assay for Inhibitors of Recombinant Selenoprotein Glutathione Peroxidase 1 (GPX1) (AID 1845191); note: nearly all actives have a fitted effect of over 65% in size
# Method in brief: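 GPX1 10 nM, GR 100 nM, GSH 1 mM, NADPH 0.5 mM, CHP 0.5 mM (final). 30-min cpd preincubation, RT. Ex340/Em450 read t=0, t=15 min.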
# [2] = target: Phospholipid hydroperoxide glutathione peroxidase GPX4 (Homo sapiens) (UniProt P36969); assay: Primary qHTS Assay for Inhibitors of Recombinant Selenoprotein Glutathione Peroxidase 4 (GPX4) (AID 1845192); note: nearly all actives have a fitted effect of over 65% in size; note: potency is the fitted concentration of half-maximal effect; for activity change, negative = inhibition: series mostly up to about 50 µM
# Method in brief: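 qHTS, GR-coupled: GPX4 200 nM + cpd 30 min RT → GSH 1 mM, NADPH 0.5 mM, GR 100 nM → CHP 0.5 mM start; fluor 340/450 at t0 and t15 min; no-enzyme wells as control.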
# [3] = target: Luciferin 4-monooxygenase (Photinus pyralis) (UniProt P08659); assay: Primary firefly luciferase (FLuc) qHTS assay for identification of artifact compounds. (AID 1845220); note: nearly all actives have a fitted effect of over 60% in size; note: potency is the fitted concentration of half-maximal effect; for activity change, negative = inhibition: series mostly up to about 54 µM
# Method in brief: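 Reaction readout was CCD-imaged luminescence, taken 5 min after adding 10 nM purified firefly enzyme to compound-treated wells holding 10 uM luciferin and ATP in pH 7.6 buffer.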
# [4] = Primary fluorescence-based thiol-reactive (MSTI) qHTS assay for identification of artifact compounds. (AID 1845221); note: nearly all actives have a fitted effect of over 65% in size; note: potency is the fitted concentration of half-maximal effect
# Method in brief: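 MSTI probe at 4 uM final in 2% DMSO/PBS pH 7.4; compounds, 1 h at room temperature in dark. Fluorescence Ex/Em 525/598 nm, normalised to Acetyl-MSTI and MSTI, fitted to 4-parameter Hill.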
# [5] = test system: Nanoluciferase (engineered Oplophorus gracilirostris luciferase); assay: Primary Nanoluciferase (NLuc) qHTS assay for identification of artifact compounds. (AID 1845222); note: potency is the fitted concentration of half-maximal effect
# Method in brief: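 Concentration-response data were obtained by luminescence after 5 min with Nano-Glo substrate at 1:100. The enzyme was diluted S16 NLuc-expressing cell medium, preincubated with compound for 15 min at RT. Curves were fitted with a 4-parameter Hill model.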
# Sequence of Glutathione peroxidase 1 (Homo sapiens) (P07203 whole entry, looked up): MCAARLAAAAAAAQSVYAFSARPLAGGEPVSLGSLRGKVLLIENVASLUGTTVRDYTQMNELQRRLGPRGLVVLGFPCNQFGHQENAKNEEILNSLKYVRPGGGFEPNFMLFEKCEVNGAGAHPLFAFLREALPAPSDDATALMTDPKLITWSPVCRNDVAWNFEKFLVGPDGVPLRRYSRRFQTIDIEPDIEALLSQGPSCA
# Sequence of Phospholipid hydroperoxide glutathione peroxidase GPX4 (Homo sapiens) (P36969 whole entry, looked up): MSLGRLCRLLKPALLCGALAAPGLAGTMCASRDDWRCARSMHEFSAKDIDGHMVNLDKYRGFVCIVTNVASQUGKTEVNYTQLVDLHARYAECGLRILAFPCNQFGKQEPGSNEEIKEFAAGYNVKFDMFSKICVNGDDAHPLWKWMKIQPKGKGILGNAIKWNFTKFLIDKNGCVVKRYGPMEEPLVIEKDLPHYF
SMILES,Potency [1],Potency [2],Potency [3],Potency [4],Potency [5],"activity change, negative = inhibition [3]"
CNC(=O)c1c(F)cccc1Nc1nc(Nc2cc3c(cc2OC)CCN3C(=O)CN(C)C)nc2[nH]ccc12,inactive,inactive,inactive,1.06 µM (active),inactive,–
Cc1c(NC(=O)OC[C@@H]2COCCN2)cn2ncnc(Nc3ccc4c(cnn4Cc4cccc(F)c4)c3)c12,inactive,inactive,inactive,inactive,inactive,–
CCN(CC)CCNC(=O)c1ccc2nc(-c3ccccc3)c(-c3ccc(CN4CCC(n5c(=O)[nH]c6ccccc65)CC4)cc3)nc2c1,inactive,inactive,inactive,–,inactive,–
COc1cc(Nc2ncc(F)c(Nc3ccc4c(n3)N(COP(=O)(O)O)C(=O)C(C)(C)O4)n2)cc(OC)c1OC,inactive,inactive,inactive,–,inactive,–
CS(=O)(=O)c1ccc(-c2cnc(N)c(C(=O)Nc3ccccc3)n2)cc1,inactive,inactive,inactive,inactive,inactive,–
Cc1ccc(C(=O)Nc2cccc(C(F)(F)F)c2)cc1-c1ccc2nc(NCCN3CCOCC3)ncc2c1,inactive,inactive,inactive,inactive,inactive,–
CC(C)(O)c1cc2nc(-c3cnc(N)nc3)nc(N3CCOCC3)c2s1,inactive,inactive,inactive,inactive,inactive,–
Cc1cn2c(-c3cn[nH]c3)cnc2c(Nc2ccc(C(=O)N3CCNCC3)cc2F)n1,inactive,inactive,inactive,inactive,–,–
Cc1cc(Nc2ncnc3ccc(-c4ccc(CNCCS(C)(=O)=O)o4)cc23)ccc1Oc1ccn2ncnc2c1,inactive,inactive,inactive,inactive,–,–
CC1COC2(CCN(c3nc(=O)c4cc(C(F)(F)F)cc([N+](=O)[O-])c4s3)CC2)O1 (stereo not given),inactive,inactive,inactive,–,inactive,–
O=C(Nc1cn[nH]c1-c1nc2ccc(CN3CCOCC3)cc2[nH]1)NC1CC1,inactive,inactive,inactive,–,inactive,–
CC(C)(O)CCc1ccc(OCc2cc(-c3cccc(OC(F)F)c3)c3ncccc3c2)cc1,inactive,inactive,13.5 µM (active),inactive,inactive,–
COc1cc(-c2nn(C3CCC(N4CCN(C(C)=O)CC4)CC3)c3ncnc(N)c23)ccc1NC(=O)c1cc2ccccc2n1C (stereo not given),inactive,inactive,inactive,inactive,inactive,–
Cc1cnc(-c2cnc(NCCNc3ccc(C#N)cn3)nc2-c2ccc(Cl)cc2Cl)[nH]1,inactive,inactive,inactive,inactive,3.38 µM (active),–
CCCn1c(=O)c2[nH]c(-c3cnn(Cc4cccc(C(F)(F)F)c4)c3)nc2n(CC)c1=O,inactive,inactive,inactive,inactive,inactive,–
Nc1cc(C(F)(F)F)c(-c2cc(N3CCOCC3)nc(N3CCOCC3)n2)cn1,inactive,inactive,inactive,inactive,inactive,–
CN1CCN(Cc2ccc(NC(=O)Nc3ccc(Oc4cc(NC(=O)C5CC5)ncn4)cc3)cc2C(F)(F)F)CC1,inactive,inactive,inactive,inactive,inactive,–
CNC(=O)c1nn(C)c2c1C(C)(C)Cc1cnc(Nc3ccc(N4CCN(C)CC4)cc3)nc1-2,inactive,inactive,inactive,–,inactive,–
CNC(=O)c1ccc(-c2cnc3ncc(Cc4ccc5ncccc5c4)n3n2)cc1F,inactive,inactive,inactive,inactive,inactive,–
Clc1cccc(-n2nnnc2NCc2ccccc2Oc2ccccn2)c1Cl,–,inactive,inactive,inactive,inactive,–
Cn1cc(-c2[nH]c3cc(NC(=O)[C@H](N)C4CCCCC4)cc4c3c2C=NNC4=O)cn1,–,inactive,inactive,21.2 µM (active),inactive,–
Cc1ccc(C(=O)Nc2ccc(CN3CCN(C)CC3)c(C(F)(F)F)c2)cc1C#Cc1cnc2cccnn12,–,inactive,–,inactive,inactive,–
c1ccc2c(CCNc3ccc(Nc4ccncc4)cc3)c[nH]c2c1,–,–,inactive,2.67 µM (active),inactive,–
COc1ccc(F)c(F)c1C(=O)c1cnc(NC2CCN(S(C)(=O)=O)CC2)nc1N,–,inactive,inactive,inactive,inactive,–
COc1c(N2C[C@@H]3CCCN[C@H]3C2)c(F)cc2c(=O)c(C(=O)O)cn(C3CC3)c12,–,18 µM (active),–,–,–,–
CCCNC(=O)Nc1ccc(Oc2ncnc3cc(OC)c(OC)cc23)cc1Cl,–,inactive,inactive,inactive,inactive,–
Cc1nc2cnc3ccc(C#Cc4cccnc4)cc3c2n1-c1ccc(C(C)(C)C#N)cc1,–,inactive,–,–,–,–

SMILES,Potency [1],Potency [2],Potency [3],Potency [4],Potency [5],"activity change, negative = inhibition [3]"
Cc1cc(CN2CCN(c3c(Br)cnc4nc(-c5ccc(N6CCN(C)CC6)cc5)[nH]c34)CC2)no1,–,inactive and 14.3 µM (active),inactive,–,inactive,–
CN(C)c1nc(Cc2ccc(NC(=O)c3ccc4ccccc4c3)cc2)nc(Cl)c1CC(=O)O,–,inactive,–,inactive,inactive,–
CN1CC[C@@H](c2c(O)cc(O)c3c(=O)cc(-c4ccccc4Cl)oc23)[C@@H](O)C1,–,inactive,–,–,–,–
CCOc1ccccc1OCCNC(C)Cc1ccc(OC)c(S(N)(=O)=O)c1 (stereo not given),–,inactive,inactive,–,–,–
COc1cc2ncn(-c3cc(OCc4ccccc4C(F)(F)F)c(C(N)=O)s3)c2cc1OC,–,inactive,–,–,–,–
CC(C)(C)c1cnc(CSc2cnc(NC(=O)C3CCNCC3)s2)o1,–,inactive,–,–,–,–
O=C(Cc1ccc(-c2ccc(OCCN3CCOCC3)cc2)cn1)NCc1ccccc1,–,–,inactive,inactive,inactive,–
CN(C)CCCN=c1c2ccccc2n(C)c2[nH]c(=O)n(C)c(=O)c12,–,inactive,–,–,–,–
CC(=O)c1c(C)c2cnc(Nc3ccc(N4CCNCC4)cn3)nc2n(C2CCCC2)c1=O,–,–,–,–,–,1.06% [at 6.45 µM] (inactive)
CCN1CCN(Cc2ccc(-c3cc4c(N[C@H](C)c5ccccc5)ncnc4[nH]3)cc2)CC1,–,22.7 µM (active),–,–,–,–
COc1ccc2c(c1)CC[C@@H](CN(C)CC(=O)O)[C@H]2c1ccccc1,–,inactive,inactive,–,–,–
O=c1[nH]nc(Sc2ncc([N+](=O)[O-])s2)n1-c1ccc2c(c1)OCCO2,–,inactive,–,–,–,–
COC(=O)c1ccc2c(C(=Nc3ccc(N(C)C(=O)CN4CCN(C)CC4)cc3)c3ccccc3)c(O)[nH]c2c1,–,–,inactive,inactive,inactive,–
O=C(O)Cn1nnc(-c2cc(N3CCC(Oc4cc(F)ccc4Br)CC3)no2)n1,–,–,inactive,–,inactive,–
CC(C)c1ccc(Cn2ccc3c4c(N)nc(NC5CC5)nc4ccc32)cc1,–,18 µM (active),–,–,–,–
O=C(c1cncc(Br)c1)N1CCC(N2CCCC2)CC1,–,inactive,inactive,inactive,–,–
CN(c1ncccc1CNc1nc(Nc2ccc3c(c2)CC(=O)N3)ncc1C(F)(F)F)S(C)(=O)=O,–,inactive,–,–,–,–
CC1(C)CCC(c2ccc(Cl)cc2)=C(CN2CCN(c3ccc(C(=O)NS(=O)(=O)c4ccc(N[C@H](CCN5CCOCC5)CSc5ccccc5)c(S(=O)(=O)C(F)(F)F)c4)cc3)CC2)C1,–,10.1 µM (active),inactive,–,inactive,–
O=C1CCC[C@@H]2[C@H]3CCC[N+]4([O-])CCC[C@@H](CN12)[C@@H]34 (stereo not given in full),–,inactive,inactive,inactive,inactive,–
CNC(=O)c1ccc(N2C(=S)N(c3cnc(C#N)c(C(F)(F)F)c3)C(=O)C23CCC3)cc1F,–,inactive,inactive,inactive,inactive,–
CC(O)C1C(=O)N2C(C(=O)O)=C(SC3CNC(C(=O)N(C)C)C3)C(C)C12 (stereo not given),–,inactive,inactive,inactive,inactive,–
COC(=O)C[C@](O)(CCCC(C)(C)O)C(=O)O[C@@H]1C(OC)=C[C@]23CCCN2CCc2cc4c(cc2[C@H]13)OCO4,–,inactive,–,–,–,–
COc1ccc2c(OCc3nnc4ccc(-c5ccccc5)nn34)ccnc2c1,–,inactive,inactive,–,inactive,–
Cn1c(=O)n(-c2ccc(C(C)(C)C#N)cc2)c2c3cc(-c4cnc5ccccc5c4)ccc3ncc21,–,inactive,inactive,inactive,inactive,–
Cc1cc(N2CCOCC2)cc2[nH]c(-c3c(NC[C@@H](O)c4cccc(Cl)c4)cc[nH]c3=O)nc12,–,–,inactive,–,inactive,–
O=C(NC1CCNCC1)c1[nH]ncc1NC(=O)c1c(Cl)cccc1Cl,–,inactive,–,–,–,–
COc1cc(C(=O)N2CCC(N3CCN(C)CC3)CC2)ccc1Nc1ncc2c(n1)N(C)c1ccccc1C(=O)N2C,–,inactive,inactive,–,–,–
